# Results filed as inconclusive are left out. The source made the active and inactive calls. Unless noted, the call rests on the fitted dose curve; in most records, active means well fitted curve in the direction sought with a large enough effect; inconclusive means small, poorly fitted or top-dose-only effect, or another doubt; inactive means no such curve, though single readings can be large; an effect the other way counts as inactive or inconclusive.
# Legend:
# [1] = qHTS to identify inhibitors of the type 1 interferon - major histocompatibility complex class I in skeletal muscle: primary screen against the NCATS LOPAC collection (AID 1347405)
# How it was run: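 Luminescence from HiBiT fused to endogenous HLA-B in CRISPR-engineered human myoblasts served as the read-out. Cells received 4.0 ng/ml IFN-beta plus compound (seven concentrations, 1:4.3 steps, highest 46 uM final) for 24 hrs before lytic detection.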
# [2] = qHTS to identify inhibitors of the type 1 interferon - major histocompatibility complex class I in skeletal muscle: primary screen against the NCATS Pharmaceutical Collection (AID 1347407)
# How it was run: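 Luminescence from HiBiT-tagged endogenous HLA-B*08:01 served as the read-out of IFN-beta-induced MHC class I in CRISPR-engineered C25cl48 myoblasts. Cells received 4 ng/ml IFN-beta plus compound (high final 46 uM, […]) for 24 h.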
# [3] = qHTS for inhibitors of adenylyl cyclases using a fission yeast platform: a pilot screen against the NCATS LOPAC library (AID 1347410)
# How it was run: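 Fission yeast qHTS: CHP2027 cells (AC9-GNAS-PDE4D2, fbp1-GFP), 5x10^6 cells/mL working density, EMM + His/Lys/Ura; LOPAC at up to 57 µM final; 18 h dark, 30C; GFP by laser cytometry. DPI positive control, DMSO vehicle.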
# [4] = molecular target: Protein phosphatase 1D (Homo sapiens) (UniProt O15297); assay: RapidFire Mass Spectrometry qHTS Assay for Modulators of WT P53-Induced Phosphatase 1 (WIP1) (AID 1347424)
# How it was run: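 10 nM WIP1 preincubated with compounds 1 hr at room temperature in pH 7.5 Tris buffer with 30 mM MgCl2, 1 mM TCEP; 2 uM VEPPL-pS-QETFS phosphopeptide for 5 min, formic acid quench; dephosphorylated product quantified by RapidFire MS against labelled standard.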
# [5] = molecular target: Protein phosphatase 1D (Homo sapiens) (UniProt O15297); assay: Rhodamine-PBP qHTS Assay for Modulators of WT P53-Induced Phosphatase 1 (WIP1) (AID 1347425)
# How it was run: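 The read-out is the change in Rhodamine-PBP fluorescence (f1 - f0, ex 525/em 598 nm) as Pi is released, read each minute for 11 min. Final reaction: 5 nM WIP1, 10 uM phosphopeptide VEPPL-pS-QETFS, 10 uM Rh-PBP, 50 mM Tris-HCl pH 7.5, 30 mM MgCl2. Compound was preincubated with enzyme for 1 hour at room temperature.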
# [6] = Validation qHTS assay for inhibitors of Activation Induced Cytidine Deaminase (AID): UDG Counterscreen signal (AID 1347427)
# How it was run: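 Counterscreen read of UDG activity (2 U/mL, 4/3x) in the FRET deamination format with AID (1 uM, 4/3x), DJC20/DJC23 substrates (250 nM, 4x), 4 h at room temperature. NaOH stop, fluorescence at 560 ex/665 em.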
# [7] = molecular target: Single-stranded DNA cytosine deaminase (Homo sapiens) (UniProt Q9GZX7); assay: Validation qHTS assay for inhibitors of Activation Induced Cytidine Deaminase (AID): AID signal (AID 1347429)
# How it was run: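 Fluorescence at 540 nm excitation and 590 nm emission reports ssDNA cytosine deamination by AID, with UDG in the same well. Compound-treated reactions ran 4 hr at room temperature with DJC20/DJC23 substrate, followed by 30 min NaOH treatment.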
# [8] = Primary qHTS for Huh7 cytotoxicity: counterscreen for inhibitors of MERS-S pseudotyped particle cell entry (AID 1479147; calls by dose curve)
# [9] = Primary qHTS for inhibitors of MERS-S pseudo-typed particle cell entry (AID 1479149; calls by dose curve)
# [10] = Primary qHTS for Vero E6 cytotoxicity: counterscreen for inhibitors of SARS-S pseudo-typed particle cell entry (AID 1479150; calls by dose curve)
# [11] = qHTS to identify inhibitors of the type 1 interferon - major histocompatibility complex class I in skeletal muscle: primary screen against the NCATS Mechanism Interrogation Plate v5.0 (MIPE) Libary (AID 1347411)
# How it was run: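 Luminescence from HiBiT-tagged endogenous HLA-B*08:01 served as the MHC class I read-out. CRISPR-engineered C25cl48 human myoblasts received 4.0 ng/ml IFN-beta plus compound for 24 hrs, with an 11-point, 1:3 series topping at 46 uM final.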
# [12] = Primary qHTS for inhibitors of SARS-S pseudo-typed particle cell entry (AID 1479145; calls by dose curve)
# [13] = qHTS for activators of Nrf2/ARE signaling pathway screened against the NCATS CANVASS Library (AID 1347391)
# How it was run: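 Plate ARE-bla HepG2 cells at 2000/well and let them settle 5 h. Pin-transfer compounds in DMSO, incubate 16 h at 37C. Load CCF4 for 2 h at room temperature and read blue/green fluorescence.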
# [14] = qHTS for activators of dead-cell proteases activity screened against the NCATS CANVASS Library (AID 1347392)
# How it was run: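 HepG2 cells, 2000/well, attached 18 h at 37C, then exposed to compounds (11-point qHTS) for 5 h. Dead-cell protease release read as luminescence from cell-impermeant AAF-aminoluciferin substrate after 15 min at room temperature.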
# [15] = qHTS for inhibitors of ER calcium dysfunction: SERCaMP assay screened against the NCATS CANVASS Library (AID 1347393)
# How it was run: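 SH-SY5Y GLuc-SERCaMP, 1000 cells/well, 4 h attach; cpd 16 h, 37C/5% CO2; thapsigargin (added as 6x 600 nM) 4 h; coelenterazine; luminescence. Reduced reporter release = ER Ca stabilization.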
# [16] = Vero-766 cells viability qHTS against the NCATS CANVASS Library: Counterscreen for Zika virus inhibition assay (AID 1347394)
# How it was run: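 Vero 766, no virus; 1000 cells/well; o/n attach; cpd 11-pt; 72 h, 37C, 5% CO2; CTG luminescence; cell-free media wells = 100% inhibition.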
# [17] = qHTS for inhibitors of Wild type Zika virus screened against the NCATS CANVASS Library (AID 1347396)
# How it was run: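 Luminescent CellTiter Glo read-out of virus-induced cytotoxicity, 72 h post-infection, in Vero 766 cells. Compounds were tested at 11 concentrations; uninfected, vehicle-treated wells defined 100% inhibition.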
# [18] = Viability qHTS for inhibitors of the SERCaMP assay screened against the NCATS CANVASS Library (AID 1347400)
# How it was run: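 SH-SY5Y SERCaMP MJH297 cells, 1000/well; 4 h settle, 37C/5% CO2; pin-transferred cpds; 48 h; CellTiter-Glo lum. Pos ctrl bortezomib 0.0001 - 4.6 uM.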
# [19] = Redox Reaction Profiling qHTS: Assay Interference Panel against the NCATS CANVASS Library (AID 1347401)
# How it was run: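 Compounds in 11-point series incubated with 5 uM resazurin and 200 uM DTT in 50 mM HEPES pH 7.3, 50 mM NaCl. Resorufin fluorescence (Ex 525/Em 598) read before and after 15 min in the dark.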
# [20] = qHTS for inhibitors of Rabies Virus screened against the NCATS CANVASS Library (AID 1347402; calls by dose curve)
# Sequence of Single-stranded DNA cytosine deaminase (Homo sapiens) (Q9GZX7 whole entry, looked up): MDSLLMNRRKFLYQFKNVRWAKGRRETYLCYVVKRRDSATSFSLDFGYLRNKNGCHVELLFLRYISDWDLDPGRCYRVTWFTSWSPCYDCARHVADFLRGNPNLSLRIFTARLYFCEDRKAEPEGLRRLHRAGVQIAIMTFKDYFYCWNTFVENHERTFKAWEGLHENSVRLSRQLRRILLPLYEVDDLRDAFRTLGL
# Sequence of Protein phosphatase 1D (Homo sapiens) (O15297 whole entry, looked up): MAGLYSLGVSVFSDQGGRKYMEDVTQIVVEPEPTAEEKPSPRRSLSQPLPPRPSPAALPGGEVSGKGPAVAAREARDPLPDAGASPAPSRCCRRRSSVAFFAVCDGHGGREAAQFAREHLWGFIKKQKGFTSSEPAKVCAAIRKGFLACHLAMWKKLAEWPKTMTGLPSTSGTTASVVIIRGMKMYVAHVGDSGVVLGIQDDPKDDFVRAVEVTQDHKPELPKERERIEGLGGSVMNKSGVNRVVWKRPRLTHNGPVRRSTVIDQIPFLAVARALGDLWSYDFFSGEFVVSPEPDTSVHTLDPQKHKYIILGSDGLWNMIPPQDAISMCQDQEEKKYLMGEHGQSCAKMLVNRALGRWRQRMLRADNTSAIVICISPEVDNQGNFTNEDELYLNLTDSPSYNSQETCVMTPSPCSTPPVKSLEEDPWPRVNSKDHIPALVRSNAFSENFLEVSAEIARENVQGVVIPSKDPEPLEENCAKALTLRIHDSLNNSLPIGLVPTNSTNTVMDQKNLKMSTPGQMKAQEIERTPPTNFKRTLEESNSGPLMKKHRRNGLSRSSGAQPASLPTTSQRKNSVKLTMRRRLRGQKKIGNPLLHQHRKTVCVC
smiles,measurement,setting,value
NC(=O)CN1CCCC1=O,outcome,[1],inactive
same,Potency,[2],inactive
same,outcome,[3],inactive
same,Potency,[4],inactive
same,outcome,[5],inactive
same,outcome,[6],inactive
same,outcome,[7],inactive
same,Potency,[8],inactive
same,Potency,[9],inactive
same,Potency,[10],inactive
CCO[C@H]1O[C@@H]2OC3(C)CC[C@H]4[C@H](C)CC[C@@H]([C@H]1C)[C@@]24OO3,Potency,[2],inactive
same,Potency,[4],inactive
same,outcome,[5],inactive
CCN(Cc1ccc(Cl)nc1)/C(=C/[N+](=O)[O-])NC,Potency,[2],inactive
same,Potency,[4],inactive
same,outcome,[5],inactive
COc1cc(C[C@@H](C)N)c(OC)cc1Br,Potency,[2],inactive
same,Potency,[4],inactive
same,outcome,[5],inactive
CCS(=O)(=O)C(C)(C)S(=O)(=O)CC,Potency,[2],inactive
same,Potency,[4],inactive
same,outcome,[5],inactive
NC1(c2ccccc2)CCCCC1,Potency,[2],inactive
same,Potency,[4],inactive
same,outcome,[5],inactive
C[N+]1(CCC(C(N)=O)(c2ccccc2)c2ccccc2)CCCCC1,Potency,[2],inactive
same,Potency,[4],inactive
same,outcome,[5],inactive
COc1cc(CC#N)cc(OC)c1OC,Potency,[2],inactive
same,Potency,[4],inactive
same,outcome,[5],inactive
COc1ccc(C(=O)N2CCCC2=O)cc1,outcome,[1],inactive
same,Potency,[2],inactive
same,outcome,[3],inactive
same,Potency,[11],inactive
same,Potency,[4],inactive
same,outcome,[5],inactive
same,outcome,[6],inactive
same,outcome,[7],inactive
same,Potency,[12],inactive
same,Potency,[8],inactive
same,Potency,[9],inactive
same,Potency,[10],inactive
O=c1[nH]c2cc(Cl)ccc2n1C1CCNCC1,Potency,[2],inactive
same,Potency,[4],inactive
same,outcome,[5],inactive
CC(C)(C)OC(=O)c1ncn2c1[C@@H]1CCCN1C(=O)c1c(Br)cccc1-2,Potency,[2],inactive
same,Potency,[4],inactive
same,outcome,[5],inactive
CCC1(c2ccccc2)CCC(=O)NC1=O (stereo not given),Potency,[2],inactive
same,Potency,[4],inactive
same,outcome,[5],inactive
OC(O)C(Cl)(Cl)Cl,Potency,[2],inactive
same,Potency,[4],inactive
same,outcome,[5],inactive
O=C(O)c1nn(Cc2ccc(Cl)cc2Cl)c2ccccc12,outcome,[1],inactive
same,Potency,[2],inactive
same,outcome,[3],inactive
same,Potency,[11],inactive
same,outcome,[6],inactive
same,outcome,[7],inactive
CN(C)CCc1c[nH]c2ccc(O)cc12,Potency,[2],inactive
same,Potency,[4],inactive
same,outcome,[5],inactive
O=C(CBr)Nc1ccc(Cl)cc1C(=O)c1ccccc1F,Potency,[2],inactive
same,Potency,[4],inactive
same,outcome,[5],inactive
Cc1nc2ccccc2c(=O)n1-c1ccccc1Cl,Potency,[2],inactive
same,Potency,[4],inactive
same,outcome,[5],inactive
CC(C)=CCN1CC[C@@]2(C)c3cc(O)ccc3C[C@@H]1[C@@H]2C,Potency,[2],inactive
same,Potency,[4],inactive
same,outcome,[5],inactive
CN(C)CCc1c[nH]c2ccccc12,outcome,[13],inactive
same,outcome,[14],inactive
same,outcome,[15],inactive
same,outcome,[16],inactive
same,outcome,[17],inactive
same,outcome,[18],inactive
same,outcome,[19],inactive
same,outcome,[20],inactive
same,Potency,[2],inactive
same,Potency,[4],inactive
same,outcome,[5],inactive
C[C@@H]1C[C@@H]([C@H](O)CC2CC(=O)NC(=O)C2)C(=O)[C@@H](C)C1,Potency,[2],374 nM (active)
same,Potency,[11],262 nM (active)
same,Potency,[4],inactive
same,outcome,[5],inactive
CC[n+]1c(-c2ccccc2)c2cc(N)ccc2c2ccc(N)cc21,Potency,[2],inactive
ClC1=C(Cl)C2(Cl)C(CBr)CC1(Cl)C2(Cl)Cl (stereo not given),Potency,[2],inactive
same,Potency,[4],inactive
same,outcome,[5],inactive
CC(Cc1ccc2c(c1)OCO2)NO (stereo not given),Potency,[2],inactive
same,Potency,[4],inactive
same,outcome,[5],inactive
CC(C)=C[C@@H]1[C@@H](C(=O)OCc2coc(Cc3ccccc3)c2)C1(C)C,Potency,[2],inactive
same,Potency,[4],inactive
same,outcome,[5],inactive
C[C@@H]1O[C@@H](O[C@@H]2C=C3CC[C@@H]4[C@H](CC[C@]5(C)[C@@H](c6ccc(=O)oc6)CC[C@]45O)[C@@]3(C)CC2)[C@H](O)[C@H](O)[C@H]1O,Potency,[2],3.3 nM (active)
same,Potency,[11],7.4 nM (active)
same,Potency,[4],inactive
same,outcome,[5],inactive
same,Potency,[12],inactive
same,Potency,[9],inactive
CCOC(=O)C(c1c(O)c2ccccc2oc1=O)c1c(O)c2ccccc2oc1=O,Potency,[2],inactive
same,Potency,[4],inactive
same,outcome,[5],inactive
COC(=O)C1=CCCN(C)C1,outcome,[1],inactive
same,Potency,[2],inactive
same,outcome,[3],inactive
same,Potency,[4],inactive
same,outcome,[5],inactive
same,outcome,[6],inactive
same,outcome,[7],inactive
CN1[C@@H]2CC[C@H]1CC(OC(=O)c1cc(Cl)cc(Cl)c1)C2 (stereo not given in full),Potency,[2],inactive
same,Potency,[4],inactive
same,outcome,[5],inactive
Nc1ccc(N)cc1,Potency,[2],inactive
same,Potency,[4],inactive
CC1Sc2c(C(=O)O)c(=O)c3cc(F)c(N4CCNCC4)cc3n21 (stereo not given),Potency,[2],inactive
same,Potency,[4],inactive
same,outcome,[5],inactive
ClCc1cccc(Cl)c1,Potency,[2],inactive
same,Potency,[4],inactive
same,outcome,[5],inactive
Sc1ccccc1Cl,Potency,[2],inactive
same,Potency,[4],inactive
same,outcome,[5],inactive
C[C@@H]1CC[C@H]2[C@@H](C)C(=O)O[C@@H]3O[C@@]4(C)CC[C@@H]1[C@]32OO4,Potency,[2],inactive
same,Potency,[11],inactive
same,Potency,[4],inactive
same,outcome,[5],inactive
CCOC(=O)NC(C)(C)Cc1ccc(Cl)cc1,Potency,[2],inactive
same,Potency,[4],inactive
same,outcome,[5],inactive
CCCOC(=O)Cc1ccc(OCC(=O)N(CC)CC)c(OC)c1,Potency,[2],inactive
same,Potency,[4],inactive
same,outcome,[5],inactive
Nc1ccc(Cl)cc1C(=O)c1ccccc1F,Potency,[2],inactive
same,Potency,[4],inactive
same,outcome,[5],inactive
CC(C)NCC(O)c1ccc(N)c(C#N)c1 (stereo not given),Potency,[2],inactive
same,Potency,[4],inactive
same,outcome,[5],inactive
C[C@]12CC[C@H]3[C@@H](CC=C4C[C@@H](O)CC[C@@]43C)[C@@H]1CC[C@@H]2O,Potency,[2],inactive
same,Potency,[4],inactive
same,outcome,[5],inactive
C[C@]12CC[C@H](O)CC1=CC[C@@H]1[C@@H]2CC[C@]2(C)C(=O)CC[C@@H]12,Potency,[2],inactive
same,Potency,[11],inactive
same,Potency,[4],inactive
same,outcome,[5],inactive
same,Potency,[12],inactive
same,Potency,[8],inactive
same,Potency,[9],inactive
same,Potency,[10],inactive
CN1CCC(N(Cc2ccccc2)c2ccccc2)CC1,Potency,[2],inactive
same,Potency,[4],inactive
same,outcome,[5],inactive
Cc1c(Cl)c(=O)oc2cc(OP(=O)(OCCCl)OCCCl)ccc12,Potency,[2],inactive
same,Potency,[4],inactive
same,outcome,[5],inactive
same,Potency,[12],inactive
same,Potency,[8],inactive
same,Potency,[9],inactive
same,Potency,[10],inactive
CN1CCc2cc(Cl)c(O)cc2[C@H]2c3ccccc3CC[C@@H]21,Potency,[2],inactive
same,Potency,[4],inactive
same,outcome,[5],inactive
CC1=C2[C@H]3OC(=O)[C@@H](C)[C@@H]3CC[C@@]2(C)C=CC1=O,Potency,[2],inactive
same,Potency,[4],inactive
same,outcome,[5],inactive
same,Potency,[12],inactive
same,Potency,[8],inactive
same,Potency,[9],inactive
same,Potency,[10],inactive

# — PubChem BioAssay (NCATS)
